# Assay results: the supplement of paper PMC10981050
# “And” between values parts separate entries of the source, which are not always exact repeats. Equal values may be shown once.
# Assays:
# Assay in all cases: cell viability relative to vehicle control; higher = less cytotoxic
# Settings in all cases: 10 µM
# [1] = tested on: K562
# Outline: (§1)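 Mutant clones made by CRISPR editing and their isogenic wild-type counterparts, from four leukaemia lines, were exposed to a single 10 µM dose of each library compound for 48 h. The supernatant was then removed and CellTiter-Glo luminescence was read. Viability was reported as percent of the on-plate vehicle control.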
# [2] = tested on: MARIMO
# Outline: as §1
# [3] = tested on: MOLM14
# Outline: as §1
# [4] = tested on: OCI-AML2
# Outline: as §1
Compound,cell viability ([1]; SRSF2 genotype: SRSF2 P95H/wt),cell viability ([1]; SRSF2 genotype: SRSF2 wt/wt),cell viability ([2]; SRSF2 genotype: SRSF2 P95H/wt),cell viability ([2]; SRSF2 genotype: SRSF2 wt/wt),cell viability ([3]; SRSF2 genotype: SRSF2 P95H/wt),cell viability ([3]; SRSF2 genotype: SRSF2 wt/wt),cell viability ([4]; SRSF2 genotype: P95H/wt),cell viability ([4]; SRSF2 genotype: wt/wt)
Oc1cc(O)cc(/C=C/c2ccc(O)c(O)c2)c1 [Piceatannol],86.5% and 89.3%,97%,92.8%,88.8%,71.8%,79.7%,90.4%,87.9%
Cn1c(N2CCCCS2(=O)=O)nc(C(=O)NCc2ccc(F)cc2)c(O)c1=O,110%,113%,108%,115%,112%,111%,112%,102%
CNC[C@H](O)c1ccc(O)c(O)c1 [Epinephrine bitartrate (Adrenalinium)],97.4% and 94.9%,94%,102%,108%,84.5%,97.6%,102%,112%
O=C(O)CCC(=O)Nc1ccc(Br)cn1 [Bikinin],100% and 97.8%,106%,104%,104%,102%,106%,102%,99.7%
O=NN(CCCl)C(=O)NC1CCCCC1 [Lomustine (CeeNU)],95% and 113%,111%,100%,99.9%,84%,97.9%,97.2%,105%
O=C(Nc1ccccc1)c1cc([N+](=O)[O-])ccc1Cl,91.7% and 96.2%,81.4%,86.8%,90.8%,89.3%,101%,90.1%,91.8%
CC1(C)C(O[C@@H]2OC[C@@H](O)[C@H](O)[C@H]2O)CC[C@]23CC24CC[C@]2(C)[C@@H]([C@@]5(C)CC[C@@H](C(C)(C)O)O5)[C@H](O)C[C@@]2(C)C4C[C@@H](O[C@@H]2O[C@H](CO)[C@@H](O)[C@H](O)[C@H]2O)C13 (stereo not given in full) [Astragaloside IV],110% and 114%,113%,112%,102%,108%,114%,116%,102%
CS(=O)(=O)c1ccc(-c2cnc(NCc3ccco3)n3cnnc23)cc1,99.9% and 93.9%,97.2%,103%,99.5%,100%,98.5%,101%,110%
Cc1cnc(-c2cc(N3CCN(C(=O)CCS(C)(=O)=O)CC3)ncc2Cl)c(C)c1,98.7% and 98.8%,96.3%,101%,110%,100%,104%,96.2%,105%
C[C@@H]1CC(=O)c2c(ccc3c2C(=O)c2cccc(O)c2C3=O)C1,77.9% and 93.8%,94.6%,67.6%,57.6%,53.9%,68.5%,43.4%,43.6%
